FBW7 act: human FBW7 E3 ligase activation, primary screen; AlphaScreen FBW7–phospho-cyclin E peptide binding, activator screen; normalized activity (activation), % at 26.1 µM; Q969H0; 0.13% of 650,000 active; in the data active = normalized activity above about 1.9%;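 note: purified mutant Fbw7 with reduced substrate affinity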
TEAD-YAP inh: TEAD-YAP interaction inhibition; HEK-TIYL cells, TEAD-Gal4/YAP UAS-luciferase luminescence; inhibition, % at 9.12 µM; 1.4% of 640,000 active; AID 1259422; in the data active = inhibition above about 32%
MITF primary: inhibitors of human MITF | inhibition, % at 2.6 µM | AlphaScreen MITF homodimerization, bead proximity signal | O75030 | AID 1259374 | 0.91% of 650,000 active; in the data active = inhibition above about 50%
GPR151 activ: activates the human receptor GPR151; PathHunter beta-arrestin GPR151 cells, luminescence; activation, % at 11.2 µM; 1% of 650,000 active; AID 1508602; in the data active = activation above about 4.9%
GPR151 conf act: confirmation of human GPR151 activators; shares compounds with GPR151 activ; GPR151 PathHunter beta-arrestin cells, luminescence, 90 min; % of EA-reagent control over plate median; activation, % at 11.2 µM; 6,700 tested, under 10 active;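 active = mean percent activation across replicates above the confirmation screen cutoff of 4.91%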
GPR119 counter: counter-screen for GPR151 activators: effect on human GPR119. GPR119 PathHunter beta-arrestin cells, luminescence, 90 min; 0 = compound-well median, 100 = enzyme-acceptor control. activation, % at 11.2 µM. shares compounds with GPR151 activ. 0.3% of 6,700 active;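 active = mean percent activation in the counterscreen above 29.09%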;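 note: counterscreen on off-target GPR119 to flag nonselective hits from the GPR151 activator screen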
Target sequence (Q8TDV5 whole entry, looked up): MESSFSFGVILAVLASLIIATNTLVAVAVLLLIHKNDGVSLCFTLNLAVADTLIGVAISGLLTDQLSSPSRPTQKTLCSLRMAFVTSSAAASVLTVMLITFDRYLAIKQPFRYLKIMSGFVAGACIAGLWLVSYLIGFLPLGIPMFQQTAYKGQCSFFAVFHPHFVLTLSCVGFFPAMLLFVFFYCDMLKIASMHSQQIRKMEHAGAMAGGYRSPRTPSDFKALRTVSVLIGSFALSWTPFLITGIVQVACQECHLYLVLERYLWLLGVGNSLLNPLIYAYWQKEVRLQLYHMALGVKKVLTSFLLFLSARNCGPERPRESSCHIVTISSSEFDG
Large screens that a line does not name were inactive (follow-up assays come after a bar, where shown). In the library only some 3.5% were active in any assay of this set; here they are far more common.

O=C(Nc1ccc(N2CCC(NCCC3=CCCCC3)CC2)cc1)c1cnccn1	none
CC(C)(C)CN1CCCC(CNS(=O)(=O)c2cccc3cccnc23)C1 (stereo not drawn)	GPR151 activ 6.4 | GPR151 conf act inactive | GPR119 counter inactive
CC(=O)c1cc(C#N)c(SCCC(C)C)nc1C	GPR151 activ 7.9 | GPR151 conf act inactive | GPR119 counter inactive
CC(=O)N(C1=C(N2CCCCC2)C(=O)c2ccccc2C1=O)c1ccc(F)c(F)c1	none
O=C(NCCc1nnc2n1CCN(Cc1cccc3ccccc13)CC2)C1CCCO1 (stereo not drawn)	none
COc1ccc(NC(=O)c2cc(C)nc3ccccc23)cc1S(=O)(=O)N1CCCCC1	GPR151 activ 8.4 | GPR151 conf act inactive | GPR119 counter inactive
COc1ccc(C(=O)c2sc3nc(C)cc(-c4cccs4)c3c2N)cc1OC	GPR151 activ 6.9 | GPR151 conf act inactive | GPR119 counter inactive
Cn1c(=O)c2c(SCC(=O)O)nc(-c3ccco3)nc2n(C)c1=O	none
CCOc1cc(/C=c2/sc3nc4ccccc4n3c2=O)cc(I)c1O	GPR151 activ 5.1 | GPR151 conf act inactive | GPR119 counter inactive
O=C(Nc1ccc(F)c(Cl)c1)c1nn2c(C(F)(F)F)cc(-c3cccs3)nc2c1Br	none
CCOc1cc(/C=C2/N=C(c3cccs3)OC2=O)ccc1OS(C)(=O)=O	none
Cc1cc(C)c(C(=O)Nn2c(-c3ccc(F)cc3)nc3ccccc3c2=O)cc1C	none
O=[N+]([O-])c1ccc(N2CCN(c3ncnc4c3c(-c3ccccc3)cn4-c3ccc(Br)cc3)CC2)cc1	GPR151 activ 5.0 | GPR151 conf act inactive | GPR119 counter inactive
Cc1ccccc1N(C)S(=O)(=O)c1ccc2[nH]cc(C(=O)N3CCC(C)CC3)c(=O)c2c1	GPR151 activ 5.1 | GPR151 conf act inactive | GPR119 counter inactive
NC(=O)c1cc2cc(Br)ccc2oc1=Nc1ccc(F)cc1F	GPR151 activ 6.9 | GPR151 conf act inactive | GPR119 counter inactive
CC(C)(C)C1=NN(CCC(=O)O)C(=O)c2cc3ccccc3n2C1	GPR151 activ 7.7 | GPR151 conf act inactive | GPR119 counter inactive
CC(C)(C)C1CCc2c(sc(NC(=O)c3cc4n(n3)C(C(F)(F)F)CC(c3ccc5c(c3)OCO5)N4)c2C#N)C1 (stereo not drawn)	none
CC(=O)c1ccc(NC(=O)CSc2nnc(C34CC5CC(CC(C5)C3)C4)n2C)cc1	GPR151 activ 6.2 | GPR151 conf act inactive | GPR119 counter inactive
COc1cc(OC)cc(-c2nnc(SCC(=O)c3cccc([N+](=O)[O-])c3)o2)c1	GPR151 activ 7.2 | GPR151 conf act inactive | GPR119 counter inactive
COc1ccc(-c2cc(=O)c3c(O)cc(O)cc3o2)cc1O	none
C[C@@H](O)C(=O)N1CCCN(S(=O)(=O)c2cccc3cnccc23)CC1	none
O=C(NC(=S)Nc1ccccc1C(=O)O)c1cncc(Br)c1	none
COc1cccc2cc(C(=O)c3ccc([N+](=O)[O-])cc3)oc12	GPR151 activ 7.3 | GPR151 conf act inactive | GPR119 counter inactive
COc1cccc(-n2nc(C(=O)N3CCCc4ccccc43)c3ccccc3c2=O)c1	none
COc1ccc(OC)c(N=c2ssnc2Cl)c1	GPR151 activ 6.0 | GPR151 conf act inactive | GPR119 counter inactive
O=C(CCCNC(=O)OCc1ccccc1)OCN1C(=O)c2ccccc2C1=O	none
CCOC(=O)C1=C(C)Nc2nc(SCc3cccnc3)nn2C1c1ccc(OC)cc1 (stereo not drawn)	GPR151 activ 8.0 | GPR151 conf act inactive | GPR119 counter inactive
COc1ccc(CCn2c(C)cc(C(=O)CSc3nnc(C)s3)c2C)cc1	none
CCOC(=O)c1c(NC(=O)CSc2nnc(CNC(=O)c3cc(OC)cc(OC)c3)n2Cc2ccccc2)sc2c1CCCC2	GPR151 activ 5.0 | GPR151 conf act inactive | GPR119 counter inactive
COc1ccc(-c2cc(C(=O)NCC(C)C)on2)cc1OC	GPR151 activ 7.8 | GPR151 conf act inactive | GPR119 counter inactive
Cc1cc(C(=O)NC2CC2)c2ccccc2n1	none
O=C(Nc1ccc2oc(-c3ccc(Br)cc3)nc2c1)c1cc([N+](=O)[O-])ccc1Cl	GPR151 activ 6.6 | GPR151 conf act inactive | GPR119 counter inactive
COc1c(Cl)cc(C(=O)Nc2cccc(C(=O)O)c2)cc1Cl	GPR151 activ 5.7 | GPR151 conf act inactive | GPR119 counter inactive

Screening results from PubChem.
